Laboratory results: PubChem BioAssay AID1159580 (chemical genetic matrix, 2015)
Values joined by “and” are separate entries in the source; they are usually repeats but may differ in a detail not shown here. Equal values may be shown once. Among all 5,500 compounds or so, about 2,000 (36%) were called active. Another 18% or so got no clear call; they are omitted. Rule as the data show it: active = normalized growth mostly below about 0.91 (no sharp cut-off); inconclusive = no clear call, values can overlap the other calls; inactive = mostly above about 0.92. The list shows a part of the results.

Assay: chemical genetic growth profiling, strain panel (AID 1159580);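 also: tested at 20 µM; growth read once vehicle control cultures reached saturation at 30 °C; 1 = growth at the plate median or of vehicle wells; lower values mean less growth of the strain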
Conditions: S. cerevisiae deletion strains, growth OD

Measured: normalized growth

c1ccc(CN(CC2=NCCN2)c2ccccc2)cc1
inactive: locus YAL013W, strain DEP1, hits give low values 1.01 | locus YAL021C, strain ccr4, hits give low values 0.973 | locus YAL026C, strain drs2, hits give low values 0.999 | locus YAL030W, strain snc1, hits give low values 1.01 | locus YBL061C, strain skt5, hits give low values 1.03 | locus YBR009C, strain hhf1, hits give low values 0.998 | locus YBR021W, strain FUR4, hits give low values 1.02 | locus YBR023C, strain chs3, hits give low values 1.02 | locus YBR171W, strain sec66, hits give low values 1.02 | locus YBR229C, strain ROT2, hits give low values 1 | locus YBR231C, strain swc5, hits give low values 0.999 | locus YBR279W, strain paf1, hits give low values 1.02 | locus YCL011C, strain gbp2, hits give low values 0.989 | locus YCL016C, strain dcc1, hits give low values 0.976 | locus YCL029C, strain bik1, hits give low values 1.01 | locus YCL069W, strain vba3, hits give low values 1.02 | locus YCR088W, strain abp1, hits give low values 1.01 | locus YDL005C, strain med2, hits give low values 1.01 | locus YDL035C, strain GPR1, hits give low values 1.02 | locus YDL040C, strain nat1, hits give low values 1.02 | locus YDL074C, strain BRE1, hits give low values 1.01 | locus YDL101C, strain DUN1, hits give low values 1.01 | locus YDL134C, strain PPH21, hits give low values 1.01 | locus YDL185W, strain tfp1, hits give low values 1 | locus YDL192W, strain arf1, hits give low values 1 | locus YDR001C, strain nth1, hits give low values 1.01 | locus YDR069C, strain doa4, hits give low values 1.02 | locus YDR101C, strain arx1, hits give low values 0.994 | locus YDR137W, strain rgp1, hits give low values 0.967 | locus YDR159W, strain sac3, hits give low values 1 | locus YDR162C, strain NBP2, hits give low values 1.03 | locus YDR195W, strain ref2 1.02 | locus YDR297W, strain sur2, hits give low values 1.01 | locus YDR318W, strain mcm21, hits give low values 0.992 | locus YDR334W, strain swr1, hits give low values 1.02 | locus YDR335W, strain msn5, hits give low values 1 | locus YDR388W, hits give low values 1.01 | locus YDR392W, strain spt3, hits give low values 0.961 | locus YDR502C, strain sam2, hits give low values 1 | locus YEL003W, strain gim4, hits give low values 1.03 | locus YEL037C, strain rad23, hits give low values 1.01 | locus YEL061C, strain CIN8 (second series), hits give low values 1.01 | locus YEL061C, strain CIN8, hits give low values 1.01 | locus YER015W, strain faa2, hits give low values 0.999 | locus YER016W, strain bim1, hits give low values 1.01 | locus YER110C, hits give low values 0.992 | locus YER111C, strain swi4, hits give low values 1.03 | locus YER155C, strain BEM2 (second series), hits give low values 1.04 | locus YER155C, strain BEM2, hits give low values 0.997 | locus YER167W, strain BCK2, hits give low values 1.01 | locus YFR010W, strain ubp6, hits give low values 1.02 | locus YGL078C, strain dbp3, hits give low values 0.997 | locus YGL086W, strain mad1, hits give low values 0.997 | locus YGL167C, strain pmr1, hits give low values 1.03 | locus YGL173C, strain kem1, hits give low values 1.03 | locus YGL227W, strain vid30, hits give low values 1.01 | locus YGL240W, strain doc1, hits give low values 1.04 | locus YGL248W, strain PDE1, hits give low values 1 | locus YGL253W, strain hxk2, hits give low values 1 | locus YGR135W, strain pre9, hits give low values 1 | locus YGR252W, strain gcn5, hits give low values 0.997 | locus YHR013C, strain ard1, hits give low values 0.972 | locus YHR027C, strain rpn1, hits give low values 1.02 | locus YHR030C, strain SLT2, hits give low values 1.01 and 1.02 | locus YHR079C, strain IRE1 (second series), hits give low values 0.995 | locus YHR079C, strain IRE1, hits give low values 1.03 | locus YHR094C, strain hxt1, hits give low values 1 | locus YHR129C, strain ARP1, hits give low values 1.01 | locus YHR142W, strain chs7, hits give low values 1 | locus YHR200W, strain rpn10, hits give low values 1.01 | locus YIL066C, strain RNR3, hits give low values 1.03 | locus YIL073C, strain SPO22, hits give low values 1 | locus YIL125W, strain kgd1, hits give low values 1 | locus YIR030C, strain dcg1, hits give low values 0.991 | locus YJL092W, strain hpr5, hits give low values 1.03 | locus YJL095W, strain BCK1 (second series), hits give low values 1.01 | locus YJL095W, strain BCK1, hits give low values 1.02 and 1.04 | locus YJL115W, strain asf1, hits give low values 0.999 | locus YJL129C, strain trk1, hits give low values 1.03 | locus YJL134W, strain LCB3, hits give low values 1.01 | locus YJL154C, strain vps35, hits give low values 1.01 | locus YJL164C, strain tpk1, hits give low values 0.974 | locus YJL166W, strain qcr8, hits give low values 1.03 | locus YJL168C, strain set2, hits give low values 0.993 | locus YJL187C, strain SWE1 (second series), hits give low values 1.01 | locus YJR043C, strain POL32, hits give low values 1.01 | locus YJR066W, strain TOR1, hits give low values 0.983 | locus YKL009W, strain mrt4, hits give low values 0.994 | locus YKL068W, hits give low values 1 | locus YKL085W, strain MDH1 (second series), hits give low values 1.01 | locus YKL085W, strain MDH1, hits give low values 1.01 | locus YKL160W, strain elf1, hits give low values 1.02 | locus YKR001C, strain vps1, hits give low values 0.997 | locus YKR026C, strain gcn3, hits give low values 0.97 | locus YKR091W, strain srl3, hits give low values 0.999 | locus YLL001W, strain dnm1, hits give low values 1.03 | locus YLL026W, hits give low values 1.02 | locus YLL041C, strain sdh2, hits give low values 1.01 | locus YLR027C, strain aat2, hits give low values 0.993 | locus YLR039C, strain RIC1, hits give low values 0.993 | locus YLR058C, strain SHM2, hits give low values 1.01 | locus YLR102C, strain apc9, hits give low values 0.998 | locus YLR113W, strain HOG1, hits give low values 1.04 | locus YLR221C, strain rsa3, hits give low values 1.01 | locus YLR258W, strain gsy2, hits give low values 0.992 | locus YLR262C, strain YPT6 (second series), hits give low values 1.01 | locus YLR262C, strain YPT6, hits give low values 1.04 | locus YLR268W, strain sec22, hits give low values 0.999 | locus YLR320W, strain mms22, hits give low values 0.982 | locus YLR330W, strain CHS5, hits give low values 1.01 | locus YLR342W, strain FKS1 (second series), hits give low values 1.03 | locus YLR342W, strain FKS1, hits give low values 1.02 | locus YLR357W, strain rsc2, hits give low values 1.03 | locus YLR370C, strain arc18, hits give low values 1 | locus YLR371W, strain rom2, hits give low values 1.01 | locus YLR384C, strain iki3, hits give low values 1.02 | locus YLR418C, strain cdc73, hits give low values 1.02 | locus YML016C, strain PPZ1, hits give low values 1 | locus YML032C, strain rad52, hits give low values 0.993 | locus YML120C, strain ndi1, hits give low values 1.03 | locus YML124C, strain tub3, hits give low values 0.992 | locus YMR058W, strain fet3, hits give low values 1.01 | locus YMR078C, strain ctf18, hits give low values 1 | locus YMR125W, strain sto1, hits give low values 1.01 | locus YMR129W, hits give low values 1.02 | locus YMR205C, strain PFK2, hits give low values 1.02 | locus YMR223W, strain ubp8, hits give low values 1 | locus YMR231W, strain pep5, hits give low values 1 | locus YMR307W, strain GAS1, hits give low values 1.08 | locus YNL067W, strain RPL9B, hits give low values 1.02 | locus YNL071W, strain lat1, hits give low values 0.999 | locus YNL183C, strain NPR1, hits give low values 0.975 | locus YNL209W, strain ssb2, hits give low values 0.996 | locus YNL233W, strain BNI4, hits give low values 1 | locus YNL248C, strain rpa49, hits give low values 0.987 | locus YNL250W, strain rad50, hits give low values 0.992 | locus YNL271C, strain bni1, hits give low values 0.995 | locus YNL298W, strain CLA4, hits give low values 1.01 | locus YNL307C, strain MCK1, hits give low values 1 | locus YNL322C, strain KRE1 (second series), hits give low values 1.01 | locus YNR049C, strain mso1, hits give low values 1.01 | locus YNR052C, strain pop2, hits give low values 0.996 | locus YOL012C, strain htz1 0.89 | locus YOL147C, strain pex11, hits give low values 1 | locus YOR001W, strain rrp6, hits give low values 1.02 | locus YOR061W, strain CKA2, hits give low values 1.01 | locus YOR069W, strain VPS5, hits give low values 1 | locus YOR070C, strain gyp1, hits give low values 1 | locus YOR080W, strain dia2, hits give low values 1.01 | locus YOR083W, strain WHI5, hits give low values 1.02 | locus YOR106W, strain vam3, hits give low values 1.03 | locus YOR136W, strain idh2, hits give low values 1 | locus YOR144C, strain elg1, hits give low values 0.998 | locus YOR184W, strain ser1, hits give low values 1.01 | locus YOR231W, strain MKK1, hits give low values 1.06 | locus YOR265W, strain rbl2, hits give low values 1.01 | locus YOR270C, strain vph1, hits give low values 0.988 | locus YOR290C, strain snf2, hits give low values 0.969 | locus YOR316C, strain cot1, hits give low values 1 | locus YPL051W, strain arl3, hits give low values 1.03 | locus YPL078C, strain atp4, hits give low values 1.04 | locus YPL106C, strain sse1, hits give low values 0.998 | locus YPL240C, strain hsp82, hits give low values 0.97 | locus YPL241C, strain CIN2, hits give low values 1.01 | locus YPL256C, strain CLN2, hits give low values 1.06 | locus YPR119W, strain clb2, hits give low values 0.991 | locus YPR141C, strain kar3, hits give low values 1 | locus YPR163C, strain tif3, hits give low values 1.01 | locus YPR167C, strain met16, hits give low values 0.996 | strain wtn01, hits give low values 0.99
